FXIIa inh mix – human factor XIIa inhibitors, primary screen, biochemical, pooled compound mixtures, fluorogenic substrate; inhibition, % at 5 µM; 0.2% of 62,000 active; purified FXIIa;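 also: 0% = enzyme without compound and 100% = no enzyme blank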
HePTP inhibitor – inhibitors of human HePTP phosphatase, primary screen, biochemical, absorbance, leukemia target; Tyrosine-protein phosphatase non-receptor type 7 (Homo sapiens), P35236; recombinant HePTP phosphatase activity, OD absorbance; inhibition, % at 20 µM; 0.64% of 110,000 active; in the data active = inhibition above about 50%;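 also: plate controls were vehicle for no effect and reference inhibitor for full effect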
FXIa inh mix – FXIa protease inhibitors in compound pools, primary screen, biochemical, 10-compound mixtures; purified FXIa, fluorogenic substrate, pooled mixtures; inhibition, % at 5 µM; 0.19% of 62,000 active; Coagulation factor XI (Homo sapiens), P03951;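 also: each value is inhibition by a whole ten-compound pool holding the compound; 0% = enzyme with no mixture and 100% = wells lacking enzyme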
Target sequence (P03951 19-387 limits assumed): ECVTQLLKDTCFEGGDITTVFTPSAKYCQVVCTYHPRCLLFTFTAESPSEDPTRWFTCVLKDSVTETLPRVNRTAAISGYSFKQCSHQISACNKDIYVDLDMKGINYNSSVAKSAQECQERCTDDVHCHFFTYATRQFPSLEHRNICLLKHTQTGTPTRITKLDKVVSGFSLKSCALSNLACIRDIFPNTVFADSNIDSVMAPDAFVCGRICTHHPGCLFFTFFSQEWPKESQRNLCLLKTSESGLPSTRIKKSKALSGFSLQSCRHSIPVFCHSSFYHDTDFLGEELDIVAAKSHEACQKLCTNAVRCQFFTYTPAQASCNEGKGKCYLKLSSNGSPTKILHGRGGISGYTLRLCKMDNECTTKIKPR
Target sequence (P03951 388-625 limits assumed): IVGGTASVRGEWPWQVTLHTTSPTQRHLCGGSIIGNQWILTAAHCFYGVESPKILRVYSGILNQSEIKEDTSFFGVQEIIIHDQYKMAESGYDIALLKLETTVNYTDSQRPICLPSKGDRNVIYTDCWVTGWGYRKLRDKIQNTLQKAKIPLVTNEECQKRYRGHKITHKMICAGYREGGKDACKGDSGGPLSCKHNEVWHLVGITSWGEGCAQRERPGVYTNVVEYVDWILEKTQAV
C1s block – complement C1s protease inhibitors, primary screen, biochemical, 10-compound mixtures; AID 538, 2006; Complement C1s subcomponent (Homo sapiens), P09871; mean inhibition % of two 10-compound mixtures (active compounds read high), % at 5 µM (by protocol); purified C1s, fluorogenic AMC substrate, pooled mixtures; 0.16% of 62,000 active;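 active = inhibition above 20% in each of the two 10-compound mixture wells holding the compound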;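 also: 0% = enzyme wells lacking compound mixture and 100% = no-enzyme blank wells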
CatG inh – human cathepsin G inhibitors, primary screen, biochemical, pooled compound mixtures, AMC fluorescence | P08311 | purified enzyme, AMC-tetrapeptide fluorescence | inhibition, % at 5 µM (by protocol) | 0.2% of 62,000 active;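 active = inhibition above 20% in each of the two mixture wells holding the compound; inactive = inhibition of 20% or less in either well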;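 also: 0% = enzyme control without mixture and 100% = blank lacking enzyme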
PLAP activator – PLAP enzyme activators, biochemical, luminescence, HTS; purified PLAP enzyme, luminescent substrate read-out; active compounds read high; activation fold at 20 µM; 1.2% of 96,000 active; AID 696, 2007; in the data active = activation fold above about 2
* = called active by the depositor; . = no result shown. In the library only some 1.4% were active in any assay of this set; here they are far more common. Rule as the data show it, unless noted: active = inhibition above about 20% (passing the limit was not always enough); inactive = the rest.

SMILES | FXIIa inh mix | HePTP inhibitor | FXIa inh mix | C1s block | CatG inh | PLAP activator
CCCCc1ccc(NC(=O)c2c(C)noc2C)cc1 | -2 | 5 | 2 | -2 | 3 | 2*
CC(C)(C)c1cc(CCC(=O)NNC(=O)c2ccccc2)cc(C(C)(C)C)c1O | . | 56* | . | . | . | .
COc1ccc(/C=C/C(=O)Nc2c(C)ccc3nsnc23)cc1 | . | 8 | . | . | . | .
O=C(O)C1C2CCC(O2)C1C(=O)NCc1ccc(F)cc1 (centres undefined) | . | 103* | . | . | . | .
CC(=O)Nc1ccc(NC(=O)c2ccco2)c(C)c1 | . | -1 | . | . | . | .
CCn1c(COc2ccccc2C)nnc1SCC(=O)NC1CCCC1 | 5 | 6 | 9 | 12 | 8 | 1.6
CCOc1ccc(/C=C2/C(=O)NN(c3ccccc3)C2=O)cc1OC | . | -8 | . | . | . | .
O=C(CSCC(=O)Nc1ccc(F)c([N+](=O)[O-])c1)Nc1ccccc1 | . | -17 | . | . | . | .
Cc1ccc(S(=O)(=O)N(C)c2ccc(C(=O)N3CCCCC3)cc2)cc1 | . | . | . | . | . | 2.1*
O=C1/C(=C/c2cc([N+](=O)[O-])ccc2Cl)SC(=S)N1c1ccccc1 | . | 2 | . | . | . | .
N#Cc1c(-c2cccc(Br)c2)cc(C2CC2)nc1N | . | 8 | . | . | . | .
O=C(CN1C(=O)C2C3C=CC(C3)C2C1=O)Nc1nc2ccccc2[nH]1 (centres undefined) | . | . | . | . | . | 1.8
CCc1cc(-c2[nH]ncc2-c2ccc3c(c2)OCO3)c(O)cc1O | 8 | -6 | -3 | 21 | -3 | 2.5*
Nc1nc(SCC(=O)Nc2ccccc2Sc2ccccc2)n[nH]1 | . | . | . | . | . | 2.3*
COc1cc(/C=N/N2C(=O)C3C4C=CC(CC4)C3C2=O)cc(I)c1OC (centres undefined) | . | -1 | . | . | . | .
CCOC(=O)c1[nH]nc(-c2c(O)cc(C)cc2O)c1-c1csc(C)n1 | 17 | -10 | 0 | 1 | 3 | 2.1*
CCCc1nnc(NC(=O)CSc2ncn[nH]2)s1 | 6 | 8 | 11 | 16 | 10 | 2.7*
CCCc1cc(=O)[nH]c(-n2[nH]c3c(c2=O)CCCC3)n1 | . | . | . | . | . | 2.3*
CCOc1cc(/C=C2/C(=O)NN(c3ccc(I)cc3)C2=O)ccc1O | . | 90* | . | . | . | .
Cc1ccc(C(=O)c2cc(C)sc2NC(=O)CN2CCN(C(=O)c3ccco3)CC2)cc1 | 21* | 5 | 12 | 9 | 10 | 1.4
O=C(COc1ccc2ccccc2c1)Nc1cccc(Br)c1 | . | 70* | . | . | . | .
O=C(O)CCP(=O)(O)C(O)c1ccccc1 (centres undefined) | . | 3 | . | . | . | .
COc1ccc(/C=C/C(=O)NC(=S)NNC(=O)c2cccnc2)cc1OC | . | . | . | . | . | 2*
COC(=O)c1c2nc3ccccc3sc-2cc(=O)c1N | . | 68* | . | . | . | .
Cc1ccc(C)n1-c1cc(C(=O)O)cc(C(=O)O)c1 | . | 101* | . | . | . | .
SMILES | FXIIa inh mix | HePTP inhibitor | FXIa inh mix | C1s block | CatG inh | PLAP activator
Cc1cccc(NC(=S)NNC(=O)CC(C)O)c1C (centres undefined) | . | . | . | . | . | 2*
CCN(CC)c1ccc(NS(=O)(=O)c2ccc(NC(C)=O)cc2)cc1 | . | 5 | . | . | . | .
CC12CCC(C(=O)NCc3ccccc3)(OC1=O)C2(C)C (centres undefined) | -3 | 3 | 6 | -31 | -2 | 1.2
Clc1ccc(N2CCN(/N=C\c3cccs3)CC2)cc1 | . | 0 | . | . | . | .
N/C(COc1ccc(F)cc1)=N\NC(=O)c1cccnc1Oc1ccccc1 | . | . | . | . | . | 2*
COc1ccccc1Nc1ncnc2nc[nH]c12 | . | . | . | . | . | 2*
c1ccc2cc(OCCCCN3CCOCC3)ccc2c1 | . | 5 | . | . | . | .
O=C(NCCN1CCOCC1)c1cc2ccccc2o1 | 34* | 5 | 9 | 5 | -1 | 0.9
CCCOC(=O)c1ccc(Oc2cn[nH]c2-c2ccc(OC)cc2O)cc1 | 4 | 4 | 12 | 6 | 2 | 2.9*
O=C(Nc1nc2ccccc2n1CCN1CCCC1)C1CCCCC1 | -5 | 2 | 5 | 6 | 5 | 2.6*
CC1=C(C(=O)OCCc2ccccc2)C(c2ccc(O)c([N+](=O)[O-])c2)NC(=O)N1 (centres undefined) | . | -2 | . | . | . | .
O=C(Cn1nc(C(F)F)cc1C(F)F)NNC(=S)Nc1ccc(F)cc1 | . | . | . | . | . | 2.4*
CCc1cccc(NC(=O)CCc2ccccc2)c1 | . | -4 | . | . | . | .
Cc1cc(C)cc(NC2=NC3(CCCCC3)N=C(N)N2)c1 | -24 | 12 | 8 | -1 | 0 | 2.7*
CC(=O)NC1=NC(=O)/C(=C\c2ccc(I)o2)S1 | . | 102* | . | . | . | .
CCOc1ccc2nc(SCC(=O)c3ccc(F)cc3)sc2c1 | . | -3 | . | . | . | .
CC(C)Oc1ccc(NC(=O)CSc2nnnn2-c2ccccc2)cc1 | . | 9 | . | . | . | .
O=C(Nc1ccc(Br)cc1)C1CC(=O)N(c2ccc(Cl)cc2)C1 (centres undefined) | . | -6 | . | . | . | .
CCCCOc1ccc(/C=N/NS(=O)(=O)c2ccc(OC)cc2)cc1OCC | . | -8 | . | . | . | .
CCC1S/C(=C(\C#N)C(=O)NCc2ccco2)N(c2ccc(F)cc2)C1=O (centres undefined) | -18 | 2 | -3 | 3 | 7 | 1.1
O=C1NC(=O)N(c2ccccc2)C(=O)/C1=C/c1ccc(N2CCOCC2)o1 | . | 9 | . | . | . | .
COC(=O)c1c(NC(=O)COc2ccc(-c3ccc(C)cc3)cc2)sc2c1C(C(=O)OC)CC2 (centres undefined) | . | 5 | . | . | . | .
CCOC(=O)c1ccc(-n2c(C)nc3ccccc3c2=O)cc1 | 5 | 4 | 0 | 0 | 6 | 1.3
Cc1onc(-c2ccccc2Cl)c1C(=O)N1CCc2ccccc2C1 | . | -14 | . | . | . | 1.1
CCn1c(COc2cccc3ccccc23)nnc1SCC(=O)OC1CCCCC1 | . | . | . | . | . | 2.5*
SMILES | FXIIa inh mix | HePTP inhibitor | FXIa inh mix | C1s block | CatG inh | PLAP activator
Cc1ccc(C(=O)NC(=S)NCC2CCCO2)cc1 (centres undefined) | . | . | . | . | . | 0.9
O=C(CSc1ncn[nH]1)Nc1c(F)cc(F)cc1Br | . | . | . | . | . | 2.1*
CN(c1ccc(C(=O)N2CCN(Cc3ccc4c(c3)OCO4)CC2)cc1)S(=O)(=O)c1ccccc1 | . | . | . | . | . | 1.9
COc1cc(C2C(C#N)=C(N)Oc3n[nH]c(C)c32)cc2c1OCO2 (centres undefined) | 12 | 10 | 3 | -7 | 0 | 2*
CC(C)[C@H](NC(=O)OC(C)(C)C)c1nnc(S(=O)(=O)Cc2c(F)cccc2Cl)o1 | 5 | 3 | 17 | 13 | 38* | 1.2
CCOC(=O)C1=C(C)N=c2s/c(=C\c3ccc(-c4ccccc4C(=O)O)o3)c(=O)n2C1c1cc(OC)ccc1OC (centres undefined) | . | 50 | . | . | . | .
CCc1cccc(NC(=O)c2cnccn2)c1 | . | -10 | . | . | . | .
COc1ccc(-c2cc(C(F)(F)F)nc(SCC(=O)Nc3cc(C)on3)n2)cc1OC | 10 | -7 | -4 | -18 | 2 | 1

Screening data: PubChem, several laboratories
